In the assay the test system is Plasmodium falciparum NF54. The assay is described as follows: growth inhibition relative to untreated control; higher = more inhibition. To be noted: 72 h. A digest of the protocol: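 In dark 96-well half-area plates, each well held 100 μL of P. falciparum NF54 ring-stage culture at 1% parasitemia and 1% hematocrit. The cultures received a single test-compound dose of 5 μM or 1 μM and were kept at 37 °C for 72 h, in minimal RPMI either plain or enriched with folate (2.2 μM), pABA (7.3 μM), pHBA (7.3 μM), tyrosine (111 μM), phenylalanine (90 μM) and tryptophan. SYBR Green staining gave growth inhibition, expressed against untreated wells, with uninfected erythrocytes serving as the background.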

[1] abbreviates: 1 µM, MM + chorismate end-products (CM screening medium).
Where [2] appears, read: 5 µM, MM + chorismate end-products (CM screening medium).

A value given as a limit tells only on which side of the number the result lay.

As to `Cc1ccc(NC(=O)CC2COc3ccccc3O2)cc1Cl` (stereo not drawn), the growth inhibition is, setting by setting: under setting [1], 23.4%; (1 µM, minimal medium (MM)) 10.6%; under setting [2], less than 0%; (5 µM, minimal medium (MM)) less than 0%.
In the case of `Cc1ncc(-c2ccnc(Nc3ccc(S(C)(=O)=O)cc3)n2)n1C(C)C`, the growth inhibition was 67% under setting [1]; 59.4% (1 µM, minimal medium (MM)); 42.1% under setting [2]; 45.6% (5 µM, minimal medium (MM)).
On the same counts, the results for `CCn1ncc2c(NC3CCOCC3)c(CNC(=O)c3ccnn3C)c(C)nc21` are 63.5%, more than 100%, 92.6% and 91.4%.
Taken in the same sequence, the figures for `OCc1ccc(-c2cncc(Nc3cccc(Cl)c3)c2)cc1` were 78.7%, more than 100%, 83.2% and 85%.
Taken in the same sequence, the figures for `COc1ccc(-c2cncc3ccc(C(=O)NCCCn4ccnc4)nc23)cc1` were 22.9%, 72%, 84.4% and 92.4%.
For the compound `CCn1cnc2c(Nc3cc(F)cc(F)c3)nc(C#N)nc21`, the growth inhibition reads like this: under setting [1], 36.4%; (1 µM, minimal medium (MM)) less than 0%; under setting [2], 40.3%; (5 µM, minimal medium (MM)) less than 0%.
On to `O=C(N[C@H](Cc1ccccc1)C(=O)Nc1ccccc1N1CCOCC1)c1cccs1`, for which the growth inhibition turned out to be 6.47% under setting [1]; 2.12% (1 µM, minimal medium (MM)); 47.7% under setting [2]; 27.5% (5 µM, minimal medium (MM)).
On the same counts, the results for `CC(C)(C)c1cc(C(=O)Nc2cccnc2)cc(C(=O)Nc2cccnc2)c1` are 88.9%, 94.2%, 87.5% and 88.6%.
Taken in the same sequence, the figures for `COc1cccc(-n2nnnc2S(=O)(=O)Cc2ccccc2)c1` were 13.8%, 3.94%, 65.6% and less than 0%.
On the same counts, the results for `Cn1ncc2c(N3CCOCC3)nc(NCCc3c[nH]c4ccccc34)nc21` are 18.9%, 31.1%, 10.8% and less than 0%.
Consider `c1cc(C2=NCCN2)cc(-c2cc(-c3ccc(C4=NCCN4)cc3)no2)c1`, for which the growth inhibition by setting is: under setting [1], 81.6%; (1 µM, minimal medium (MM)) 81.6%; under setting [2], 97.8%; (5 µM, minimal medium (MM)) 89.7%.
In the case of `Cc1cc(Cl)c(S(=O)(=O)N2CCCC2)cc1OCC(=O)NC1CCCCC1`, the growth inhibition under setting [1] was 71.3%; the growth inhibition (1 µM, minimal medium (MM)) worked out at 100%; the growth inhibition under setting [2] was found to be 82.3%; the growth inhibition (5 µM, minimal medium (MM)) came out at 59.9%.
Taken in the same sequence, the figures for `N=C(N)Nc1ccc(-c2ccc(-c3ccc(N=C(N)N)c(Cl)c3)o2)cc1Cl` were 73.6%, more than 100%, 97.4% and 88.2%.
Taken in the same sequence, the figures for `O=C(C(Cc1c[nH]c2ccccc12)NS(=O)(=O)c1ccc(Cl)cc1)N1CCCCC1` (stereo not drawn) were 58%, 56.9%, 96.8% and 88.7%.
On the same counts, the results for `CCc1c(C)nc(-n2nc(C)cc2NC(=O)c2ccccc2SC)[nH]c1=O` are 72.1%, 60.2%, 86.1% and 79.9%.
Turning to `Cc1cc(NCCc2ccccc2)nc(NC(=N)Nc2ccc(Cl)cc2)n1`, the growth inhibition under setting [1] turned out to be 97.8%; the growth inhibition (1 µM, minimal medium (MM)) came to 97.7%; the growth inhibition under setting [2] is 86.2%; the growth inhibition (5 µM, minimal medium (MM)) turned out to be 93.7%.
With `O=C(Cn1ccnc1[N+](=O)[O-])NCc1ccccc1`, the growth inhibition is, setting by setting: under setting [1], 20.5%; (1 µM, minimal medium (MM)) less than 0%; under setting [2], 0.641%; (5 µM, minimal medium (MM)) less than 0%.
As to `O=C(Nc1ccccc1)c1ccc(-c2cc3ccncc3cc2OC2CCNCC2)s1`, the growth inhibition runs as follows: under setting [1], 98.5%; (1 µM, minimal medium (MM)) more than 100%; under setting [2], 96.1%; (5 µM, minimal medium (MM)) 94.6%.
Taken in the same sequence, the figures for `CCc1ccccc1-n1c(C)cn2c3c(=O)n(C(C(=O)OC)C(C)C)c(=O)n(C)c3nc12` (stereo not drawn) were 72.6%, 83%, 84.3% and 87.9%.
On the same counts, the results for `Cc1cc(Cl)ccc1NC(=O)CCc1ccc(S(=O)(=O)NCC(C)C)cc1` are 23%, less than 0%, 6.82% and less than 0%.
On the same counts, the results for `Cc1nn2c(O)c3c(nc2c1-c1ccc(F)cc1)CCCC3` are 11%, 13.4%, 36.7% and 24.6%.
Consider `COc1ccc(Cl)cc1NC(=O)CN(C)C(=O)c1cnn(-c2ccccc2)n1`, for which the growth inhibition reads like this: under setting [1], 98.1%; (1 µM, minimal medium (MM)) 95.6%; under setting [2], 85%; (5 µM, minimal medium (MM)) 98.3%.
Taken in the same sequence, the figures for `COCC(C)NC(=O)CSc1ncnc2sc(-c3ccccc3)cc12` (stereo not drawn) were 11.3%, less than 0%, less than 0% and less than 0%.
Consider `CCc1nc2ccc(Cl)cn2c1C(=O)NCc1ccc(N2CCC(c3ccc(OC(F)(F)F)cc3)CC2)cc1`, for which the growth inhibition was less than 0% under setting [1]; less than 0% (1 µM, minimal medium (MM)); 91% under setting [2]; 71.4% (5 µM, minimal medium (MM)).
For the compound `C[C@]1(COc2ccc(N3CCC(Oc4ccc(OC(F)(F)F)cc4)CC3)cc2)Cn2cc([N+](=O)[O-])nc2O1`, the growth inhibition came out at 2.53% under setting [1]; 3.49% (1 µM, minimal medium (MM)); 21.9% under setting [2]; 9.3% (5 µM, minimal medium (MM)).
On the same counts, the results for `CC(C)(C)OC(=O)N1CCN(c2cc(-c3ccc(Oc4ccccc4)cc3)n[nH]2)CC1` are less than 0%, 18%, 64.8% and 16.8%.
On the same counts, the results for `CC(C)/N=c1\cc2n(-c3ccc(Cl)cc3)c3ccccc3nc-2cc1Nc1ccc(Cl)cc1` are 91.5%, 89.1%, 90% and 94.1%.
Taken in the same sequence, the figures for `CNc1nnc(Sc2cnn(-c3ccccc3)c(=O)c2Cl)s1` were 27%, 16.6%, 79.8% and 62.1%.
Take `CC(=O)OCC1OC([S-])C(OC(C)=O)C(OC(C)=O)C1OC(C)=O.CCP(CC)CC.[Au+]` (stereo not drawn): the growth inhibition is 84.8% under setting [1]; 71.6% (1 µM, minimal medium (MM)); 87.8% under setting [2]; 91.7% (5 µM, minimal medium (MM)).
On the same counts, the results for `COc1cc(-c2cc(-c3ccc(S(C)(=O)=O)cc3)cnc2N)ccc1O` are more than 100%, more than 100%, 96.8% and 96%.
As to `CC1=Nc2ccc(Cl)cc2C(c2ccccc2)N1CCNC(=O)CN(C)C` (stereo not drawn), the growth inhibition under setting [1] came out at 49%; the growth inhibition (1 µM, minimal medium (MM)) turned out to be 19%; the growth inhibition under setting [2] is more than 100%; the growth inhibition (5 µM, minimal medium (MM)) was 89.7%.
In the case of `COc1cccc(-n2nnnc2S(C)(=O)=O)c1`, the growth inhibition was determined as 19.7% under setting [1]; 29.5% (1 µM, minimal medium (MM)); 35% under setting [2]; 8.78% (5 µM, minimal medium (MM)).

(Values after the supplement of paper PMC6763611.)
